# Experimental data: the supplement of paper PMC12632987
# Whole data set: some 4,500 sequences, median “median log2 fold change of GCK-ALFA target abundance (FLAG IP / Myc IP barcode read proportion)” near 0.078, cut for the lowest 2% near -0.6. The sample as a whole holds a higher share of the lowest values than the screen did.
# B1: GBRAP_125_3133 (protein)
# chain: MTEEILEDLAIVARALGFSDDDVEEAVEIARKHGVKGTLYAIMLALGYEEVADLVEKITEEEAIEVLREVAARIREDPSLTPEEVVALIKELLKEKIAKK
# B2: GBRAP_125_3132 (protein)
# chain: HMEEILENLAIVAKALGLSDDDVEEAVKIAEKHGVKGTMYAILAALGYDEVADLVEKITEEEAIEVVKEVAEKIKKDPSLTPEEVVELIKKLLKEKIAAK
# B3: GBRAP_125_3134 (protein)
# chain: GMAEDLEDLAIVARALGFSDDDVAEAVAIAAKHGFKGTLYAIMAALGYDEVADLVEKITEEEAIEVIREVAAEIRADPSLTPEEVVELIKKRLEEVIAKK
# B4: GBRAP_52_5954 (protein)
# chain: AAARIQAQVDRLAALVRAGDLDAARALARELAETLDEEELRAFAAAVAAAVAAAPADELDAAFRLAEIVADELEREGRDEELAGDLLAAAAAALYAKEQA
# B5: GBRAP_52_5929 (protein)
# chain: MREEARELAERVLEAAEAGDEERLRELLREIVEELDDEEIELVIDELAELTIERGPEYYDLFADIMDLLEDEVEKAGRDVERVQYAIARAAGRMYDALQA
# B6: GBRAP_137_3627 (protein)
# chain: ATVTIELRRYEDVVEITITLDDPEKAEAAAELVEDVAHEEGALAVSIELEEDGTLVVEVWVPRDKAEALLARLVERLTTELGATVVIRDLDTGEVRVVTP
# B7: GBRAP_184_5122 (protein)
# chain: DVVHRAVEGEKAEELIAASRAVVEEAAAAGKRLHLSVFAKNMSVEEIIEVIKAMGELKARYPQVSVTVDVLDELSEEEIDKVLKAADEAGVRVVIAIPEE
# B8: GBRAP_11_2857 (protein)
# chain: KKEKLKEAAELARKAAEALEKLLKEGVDDKELQKKIEELLKKLLELVKEYGDPDLIKLAEIALENFQKAKKDPKNAEKYIKEALAAVRVLEGNLLLEIDE
# Molecular target: GABARAP, O95166
# Test: median log2 fold change of GCK-ALFA target abundance (FLAG IP / Myc IP barcode read proportion) (log2 ratio); each designed protein is fused to an ALFA-tag nanobody in HEK293 cells to bring the named protein to FLAG-tagged glucokinase (GCK); Myc marks an untargeted standard; higher = target protein stabilised (more abundant)
# Settings: target protein: 3xFLAG-MCP-GCK-ALFA reporter; HEK293 landing pad (RPLP)
# How it was run: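 HEK293 landing-pad cells received a recombined binder library fused to the ALFA nanobody and were induced with 2 μg mL^−1 doxycycline, then transfected with a plasmid encoding a FLAG-tagged target and a Myc-tagged standard. Lysates were collected after 48 h for anti-FLAG and anti-Myc immunoprecipitation, and the circular RNA barcodes were reverse transcribed, amplified and sequenced. Target abundance for each binder is the median log2 ratio of FLAG to Myc barcode read proportions. Barcodes had to reach a proportion of at least 10^−7 in both replicates, each binder needed at least 3 barcodes per replicate, a pseudocount of 10^−6 was applied, and the two replicates were pooled.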
# Sequence of GABARAP, O95166 (O95166 whole entry, the tested form may be a part): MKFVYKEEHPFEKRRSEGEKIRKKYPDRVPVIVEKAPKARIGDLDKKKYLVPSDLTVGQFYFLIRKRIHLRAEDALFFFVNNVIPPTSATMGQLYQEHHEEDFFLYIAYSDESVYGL
row,Binder,median log2 fold change
1,B1,-0.744
2,B2,-0.0148
3,B3,-0.575
4,B4,-0.0538
5,B5,-0.453
6,B6,-0.0361
7,B7,0.0426
8,B8,0.0648
